PubChem BioAssay AID743048 (Broad Institute, 2013)
Results with a measured potency or affinity are listed apart.

target: Paired box protein Pax-2 (Homo sapiens) (UniProt Q02962); assay: PAX2 cell-based inhibition, dose response, selectivity assay for PAX8 inhibitor project, plate reader, dry powder samples (AID 743048); conditions: Pax2 cell-based reporter; series mostly up to 50 µM; activity, negative = inhibition: at the top concentration
Sequence (Q02962 whole entry, looked up): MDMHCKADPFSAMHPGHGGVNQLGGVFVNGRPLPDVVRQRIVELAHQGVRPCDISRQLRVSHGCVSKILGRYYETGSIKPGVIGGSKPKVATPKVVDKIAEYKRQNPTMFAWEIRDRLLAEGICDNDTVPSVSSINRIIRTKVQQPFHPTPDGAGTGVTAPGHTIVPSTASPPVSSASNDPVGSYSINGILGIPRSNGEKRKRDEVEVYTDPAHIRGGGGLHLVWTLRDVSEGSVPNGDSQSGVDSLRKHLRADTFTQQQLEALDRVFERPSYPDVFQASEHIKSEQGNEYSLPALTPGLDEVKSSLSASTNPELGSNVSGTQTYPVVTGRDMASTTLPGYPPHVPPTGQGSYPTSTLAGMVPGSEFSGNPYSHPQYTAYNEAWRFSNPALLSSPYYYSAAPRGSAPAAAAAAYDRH

activity, negative = inhibition, inactive:
Cc1ccc(-c2csc(NC3OC(=O)c4ccccc43)n2)cc1 (stereo not given) 9.07%, O=C(CCS(=O)(=O)c1ccccc1)Nc1nc2ccc(F)cc2s1 1.29%, O=C(CCCN1C(=O)/C(=C\c2cccc(Br)c2)SC1=S)Nc1ccccn1 43.3%, CN(C[C@H]1N[C@@H](CO)[C@@H]1c1ccc(C2=CCCC2)cc1)C(=O)c1ccncc1 34.4% [at 35 µM], CC1(C)CC(=O)c2sc(NC(=O)CCS(=O)(=O)c3ccccc3)nc2C1 -5.34%, CC(=O)Nc1ccc(NC(=O)c2nc(S(=O)(=O)Cc3ccccc3)ncc2Cl)cc1 79.9% [at 26 µM], N#C[C@H]1N[C@H](CO)[C@@H]1c1ccc(C#Cc2ccccc2F)cc1 30.2% [at 35 µM], CN(C[C@H]1N[C@@H](CO)[C@@H]1c1ccc(C2=CCCC2)cc1)C(=O)c1cccc(F)c1 279% [at 35 µM], C[C@@H]1CN([C@H](C)CO)C(=O)CCCn2cc(nn2)CO[C@H]1CN(C)C(=O)Nc1ccc(-c2cccs2)cc1 2.54% [at 35 µM], CN(C[C@H]1N[C@@H](CO)[C@@H]1c1ccc(C2=CCCC2)cc1)C(=O)c1ccc(F)cc1 231% [at 35 µM], CC(C)c1cc(C(=O)OCC(=O)N2CCN(C(=O)c3ccco3)CC2)c(O)c(C(C)C)c1 -18%, COc1ccc(-c2cc(C(F)(F)F)nc(S(=O)(=O)CCCC(=O)Nc3cc(C)on3)n2)cc1OC 266% [at 26 µM], N#C[C@@H]1[C@@H](c2ccc(-c3cccc(F)c3)cc2)[C@H](CO)N1C(=O)NC1CCCC1 -22.6% [at 35 µM], NS(=O)(=O)c1ccc(CCN2C(=O)/C(=C\c3ccc(Cl)cc3)SC2=S)cc1 -15.3%, C[C@H]1CN([C@@H](C)CO)C(=O)CCCn2nncc2CO[C@@H]1CN(C)C(=O)Nc1ccc(-c2cccs2)cc1 24.6% [at 35 µM]
